Measurements taken from PMC4552634, “A New Set of Chemical Starting Points with Plasmodium falciparum Transmission-Blocking Potential for Antimalarial Drug Discovery” (PLoS ONE, 2015).
Like-named read-outs stand apart in the source and are kept apart here. The campaign covered roughly 13,000 compounds. About 3,200 (25%) showed an effect of 50% or more. The list shows a part of the results.

System: P. falciparum stage V gametocytes
Parameters: BacTiter-Glo ATP luminescence viability of purified stage V gametocytes in 384-well plates, per cent inhibition versus DMSO
Conditions: 48 h, 5 µM, inhibitor

Row | SMILES | % Inhibition [%] | % Inhibition (% Inhibition) [%]
1 | c1cncc(-c2cc(N3CCCCC3)nc(-c3ccncc3)n2)c1 [TCMDC-125594] | 3.34 | 
2 | O=C(/C=C/c1ccc(Cl)c(Cl)c1)N1CCCC(CCCN2CCC(c3c[nH]c4ccccc34)CC2)C1 (stereo not drawn) [TCMDC-139505] | 18.14 | 
3 | Cc1ccc(NC(=O)Nc2ccc(I)c(OCCN(C)C)c2)cc1Cl [TCMDC-139122] | -20.44 | 
4 | O=C(Nc1ccc(-c2ccccc2)s1)N[C@H]1CCN(Cc2ccc(OCCCN3CCCCC3)cc2)C1 [TCMDC-141789] | 86.03 | 
5 | COc1ccc(C2NCCc3c2[nH]c2ccccc32)cc1CN1CCN(c2ccc(F)cc2)CC1 (stereo not drawn) [TCMDC-124340] | -3.324 | 
6 | COc1cc2c(cc1OC)CC(NCCCCCCNCCc1ccc(Cl)cc1)CC2 (stereo not drawn) [TCMDC-132038] | 103.4 | 
7 | CCOC(=O)c1cc(C(=O)OC)c2ccccn12 [TCMDC-124299] | 4.818 | 
8 | COc1ccc2nc3cc(Cl)ccc3c(NCCCCN3CCNCC3)c2c1 [TCMDC-137578] | 99.69 | 
9 | OC(CNCc1ccccc1OCc1ccccc1)c1cccc(Cl)c1 (stereo not drawn) [TCMDC-140563] | -9.137 | 
10 | N#CC(c1ccc(Br)cc1)c1ccc2c(C(F)(F)F)cc(C(F)(F)F)nc2n1 (stereo not drawn) [TCMDC-123754] | 9.304 | 
11 | O=C(NCCCc1ccccc1)c1csc(C2CCCN(C(=O)c3ccc(O)c(-c4ccccc4)c3)C2)n1 (stereo not drawn) [TCMDC-140153] | -2.163 | 
12 | O=[N+]([O-])c1cccc(CNCC2CCN(Cc3ccc(C(F)(F)F)cc3)CC2)c1 [TCMDC-141209] | 21.63 | 
13 | COc1cc(-c2nc(-c3ccc4c(c3)CCC4=NO)c(-c3ccncc3)[nH]2)ccc1OCCN1CCCCC1 [TCMDC-141257] | 22.85 | 
14 | Cc1[nH]c(C)c(-c2ccc(-c3ccccc3)nc2)c(=O)c1Br [TCMDC-136158] | 42.67 | 
15 | CN(C)c1ccc(-c2csc(C(=O)NCC3CCN(Cc4ccc(C(C)(C)C)cc4)C3)c2)cc1 (stereo not drawn) [TCMDC-134449] | 80.7 | 
16 | Cc1c(C)n(Cc2ccccc2)c2ncnc(OC3CCN(CC(=O)NCC4CC4)CC3)c12 [TCMDC-125326] | -12.47 | 
17 | OC(c1ccccc1)C1CN(CCC2CC3CCC2C3)CCC1(O)c1ccccc1 (stereo not drawn) [TCMDC-131996] | -67.18 | 
18 | Oc1cccc(Nc2nc(NCc3ccco3)c3ccccc3n2)c1 [TCMDC-124014] | 8.731 | 
19 | O=C(Nc1ccc(-c2ccccc2)cc1)Nc1cccc(Cn2nc(Cl)c(N3CCNCC3)cc2=O)c1 [TCMDC-141694] | -35.56 | 
20 | O=C(CCCCCNC(=O)c1ccc(O)c(-c2ccc(Cl)c(Cl)c2)c1)NCCN1CCCCC1 [TCMDC-140856] | 8.201 | 
21 | OC(CNC1CCCCC1)Cn1c2ccc(Br)cc2c2cc(Br)ccc21 (stereo not drawn) [TCMDC-124059] | 90.2 | 
22 | O=C(c1ccc(O)c(-c2cc(Cl)cc(Cl)c2)c1)N1CCCC1 [TCMDC-140161] | -10.57 | 
23 | N=C(N)c1ccc(Nc2nc(Nc3ccc(-c4ccccc4)cc3)ncc2[N+](=O)[O-])cc1 [TCMDC-136145] | 99.81 | 

Row | SMILES | % Inhibition [%] | % Inhibition (% Inhibition) [%]
24 | COc1ccc(CNCc2cccc(-c3cccc(-c4nc5ccc(F)cc5[nH]4)c3)c2)cc1 [TCMDC-132717] | -45.78 | 
25 | C=CCN1C(=O)CN(S(=O)(=O)c2ccc(-n3nc(C)cc3C)cc2)C1=S [TCMDC-131799] | -1.195 | 
26 | CCN1CCN(c2cc(C)c3cc(NC(=O)c4cccc(Cl)c4)ccc3n2)CC1 [TCMDC-125580] | 30.18 | 
27 | COC(=O)c1cccc(CNCc2ccc(-c3cccc(-c4nc5cc(C(F)(F)F)ccc5[nH]4)c3)cc2)c1.O=C(O)C(F)(F)F [TCMDC-132947] | -37.36 | 
28 | N#Cc1ccc(NC(=O)Nc2ccc(OC(F)(F)F)cc2)cc1 [TCMDC-123773] | 69.14 | 
29 | Cc1ccc(O)cc1Nc1ccnc2cc(-c3ccc(CN4CCCCC4)o3)ccc12 [TCMDC-138384] | 25.1 | 
30 | Cc1nc(-c2nc(NCc3ccncc3)ncc2-c2ccsc2)sc1C [TCMDC-125359] | 15.84 | 
31 | COc1cccc(CNC(=O)[C@H]2CNCCN2C(=O)CCCc2ccccc2)c1 [TCMDC-141271] | 37.6 | 
32 | COc1ccc(NC(=O)Nc2cccc(-c3cccc(-c4nc5ccc(F)cc5[nH]4)c3)c2)cc1 [TCMDC-133249] | -8.23 | 
33 | CC(C)(C)C(=O)N1CCN(c2ccc([N+](=O)[O-])c(NC3CC3)c2)CC1 [TCMDC-123687] | 84.84 | 
34 | Oc1ccc2nc(Nc3ccccc3)nc(NCCc3ccccc3)c2c1 [TCMDC-138404] | 68.97 | 
35 | COC(=O)c1ccc(N2CCN(CCCCNC(=O)c3ccc(NC(=O)c4ccc(Cl)cc4)cc3)CC2)c(OC)c1 [TCMDC-138526] | 7.636 | 
36 | COc1ccc(NC(=O)c2cccc(Br)c2)cc1N1CCN(CCCCCCCN2CCN(c3cc(NC(=O)c4cccc(Br)c4)ccc3OC)CC2)CC1 [TCMDC-139020] | 104.8 | 
37 | CCOC(=O)COc1cccc(CNc2ccc3nc(N)nc(N)c3c2)c1 [TCMDC-137822] | 100.9 | 
38 | CCCC(C)C(=O)N1CCOC(COCc2cccc(C(F)(F)F)c2)(c2ccc(Cl)cc2)C1 (stereo not drawn) [TCMDC-141953] | 24.89 | 
39 | O=C(Nc1cccc(CN2CCCN(Cc3ncc[nH]3)CC2)c1)c1ccc(-c2ccccc2)cc1 [TCMDC-141849] | 12.11 | 
40 | O=[N+]([O-])c1cccc(-c2nc3cc(C4=NC5CCCCC5N4)ccc3[nH]2)c1 (stereo not drawn) [TCMDC-137221] | 5.96 | 
41 | NCc1ccc(CNCc2cccc(-c3cccc(-c4nc5ccccc5[nH]4)c3)c2)cc1 [TCMDC-132817] | 74.49 | 
42 | N#C/N=C(\NCCCCCCCCN/C(=N\C#N)NCCSCc1csc(N=C(N)N)n1)NCCCSc1csc(N=C(N)N)n1 [TCMDC-139456] | -7.363 | 
43 | O=C(Nc1cccc(-c2cccc(-c3nc4ccccc4[nH]3)c2)c1)NC1CC1c1ccccc1 (stereo not drawn) [TCMDC-133256] |  | 3.053
44 | O=C(NC1CCC(CN2CCC(c3c[nH]c4ccccc34)CC2)CC1)c1cc(-c2ccccc2Cl)n(-c2cccc(Cl)c2)n1 (stereo not drawn) [TCMDC-140354] | -13.83 | 
45 | Cc1cccc2nc(-c3ccc(-c4cccc(CNCCCNS(C)(=O)=O)c4)s3)[nH]c12.O=C(O)C(F)(F)F [TCMDC-133078] | -8.111 | 
46 | O=[N+]([O-])c1ccc(C=NNc2nc3ccccc3[nH]2)cc1 [TCMDC-124105] | -75.71 | 

Row | SMILES | % Inhibition [%] | % Inhibition (% Inhibition) [%]
47 | Cc1ccc(-n2c(=O)c3c(n4c(SC(C)C)nnc24)-c2ccccc2CC32CCCCC2)cc1 [TCMDC-125077] | -67.75 | 
48 | O=C(Nc1nc(-c2cc(F)ccc2F)cs1)c1cncc(Br)c1 [TCMDC-123613] | -58.06 | 
49 | O=C(Nc1ccc2c(c1)CCN2C1CCN(Cc2cccc(C(F)(F)F)c2)C1)c1ccco1 (stereo not drawn) [TCMDC-135065] | -42.49 | 
50 | Cn1cnc(CCNC(=O)c2cccc(-c3ccc(-c4nc5cc(F)ccc5[nH]4)cc3)c2)c1 [TCMDC-132492] | 7.487 | 
51 | Cc1cc(Nc2ncc3c(n2)N(C2CCC2)CC3)ccc1N1CCN(C)CC1 [TCMDC-134146] | 20.06 | 
52 | COc1cc2nc(NCCn3cccn3)nc(NCCc3ccccc3)c2cc1OC [TCMDC-135472] | 50.26 | 
53 | Cc1cc(OCC2CCN(c3ncc(C(=O)Nc4ccccc4)cc3Cl)CC2)ccc1F [TCMDC-134033] | -3.032 | 
54 | CC(O)C1CCCCN1C(=O)c1ccc(-c2ccc(-c3nc4cc(F)ccc4[nH]3)cc2)cc1 (stereo not drawn) [TCMDC-132338] | 65.53 | 
55 | Cc1c(Cl)ccc2c(C(=O)Nc3ccncc3)cc(-c3cccnc3)nc12 [TCMDC-125224] | 6.226 | 
56 | COc1ccc(NC(=O)C2c3ccccc3C(=O)N(CC(C)C)C2c2cccs2)cc1OC (stereo not drawn) [TCMDC-125289] | 95.75 | 
57 | Cc1[nH]n(-c2cccc(C(F)(F)F)c2)c(=O)c1-c1ccc(Cl)cc1 [TCMDC-124050] | 16.03 | 
58 | COc1ccc(-c2cccc(NC(=O)c3cccc(Cl)c3)c2)cc1CN1CCNCC1 [TCMDC-132613] | 106.1 | 
59 | O=C(Nc1cc(F)cc(F)c1)N1CCOC(CCN2CCC(c3ccccc3)CC2)(c2ccc(Cl)c(Cl)c2)C1 (stereo not drawn) [TCMDC-135333] | 17.76 | 
60 | COc1ccc2nccc([C@@H](O)CN3CCC(NCC(=O)Nc4cc(F)cc(F)c4)CC3)c2n1 [TCMDC-140675] | -19.08 | 
61 | O=C(NC1CCCc2ccccc21)[C@@H]1CCCN1C(=O)c1ccc(O)c(-c2cccc([N+](=O)[O-])c2)c1 (stereo partly drawn) [TCMDC-140798] | 18.58 | 
62 | CNC(=O)C1Cc2c([nH]c3c(C)cccc23)C2(N1)C(=O)Nc1ccc(OC(F)(F)F)cc12 (stereo not drawn) [TCMDC-140663] | 46.7 | 
63 | O=C(/C=C/c1ccc(Cl)c(Cl)c1)NCCCCCN1CCC(NC(=O)NC2CCCCCC2)CC1 [TCMDC-135698] | -24.64 | 
64 | COc1cc(C(=O)N2CCOC(CCN3CCC[C@H]3C(=O)Nc3ccccc3)(c3ccc(Cl)c(Cl)c3)C2)cc(OC)c1OC (stereo partly drawn) [TCMDC-135571] | 90.6 | 
65 | O=C(/C=C/c1ccc(Cl)c(Cl)c1)NCCCCCN1CCC(C(=O)Nc2ccc3c(c2)OCO3)CC1 [TCMDC-136127] | -2.985 | 
66 | CCCCCCCc1ccc(-c2c(C)[nH]c(C)c(Cl)c2=O)cn1 [TCMDC-135816] | 34.89 | 
67 | O=C(Nc1ccc(-c2cccc(-c3nc4ccc(C(F)(F)F)cc4[nH]3)c2)cc1)c1cccnc1 [TCMDC-136926] | 86.45 | 
68 | Cc1c(CCc2cccc(F)c2F)[nH]c2ccccc2c1=O [TCMDC-141293] | 23.35 | 
69 | CCCNC(=O)C1Cc2c([nH]c3cc(Br)ccc23)C2(CCN(CCc3ccccc3)CC2)N1 (stereo not drawn) [TCMDC-141260] | -73.32 | 
